Rows were chosen to be rich in hits. Some 5.9% of all compounds tested hit in one or more screens of this group.
PRMT1 inh: PRMT1 methyltransferase inhibitors, primary screen, biochemical, fluorescence polarization; actives 1.3% (n = 370,000); Protein arginine N-methyltransferase 1 (Homo sapiens), Q99873; recombinant PRMT1, activity-based probe fluorescence polarization; inhibition, % at 2.79 µM;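 active = inhibition above about 21% made by adding two undisclosed values, limit read from the data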
Target sequence (Q99873 whole entry, looked up): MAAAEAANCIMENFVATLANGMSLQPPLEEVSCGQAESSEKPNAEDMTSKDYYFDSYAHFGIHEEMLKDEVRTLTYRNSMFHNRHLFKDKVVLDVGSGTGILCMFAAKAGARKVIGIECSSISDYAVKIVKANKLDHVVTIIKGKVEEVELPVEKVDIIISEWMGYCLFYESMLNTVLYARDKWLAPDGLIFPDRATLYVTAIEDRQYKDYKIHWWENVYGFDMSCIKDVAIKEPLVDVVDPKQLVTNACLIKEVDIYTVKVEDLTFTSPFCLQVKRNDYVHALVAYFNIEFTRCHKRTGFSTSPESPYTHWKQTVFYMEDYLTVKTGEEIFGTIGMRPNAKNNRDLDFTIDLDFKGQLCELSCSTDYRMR
rCAG binder: binders of r(CAG) RNA repeats, primary screen, biochemical, fluorescence; inhibition, % at 3 µM; r(CAG) RNA repeat, TO-PRO-1 dye displacement fluorescence; actives 1.3% (n = 370,000); AID 651821, 2012;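 active = inhibition above the plate cutoff, the mean of all test compounds on that plate plus 3 SD, cut at about 35% in these data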;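 also: 0% = DMSO alone and 100% = 100 µM mitoxantrone as full dye displacement; higher means more dye released from RNA so lower well fluorescence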
Rtt109 HAT inh: inhibitors of C. albicans Rtt109/Vps75 HAT, primary screen, biochemical, ThioGlo CoA-SH fluorescence, plate reader. purified Rtt109/Vps75, 4 h. Histone acetyltransferase RTT109 (Candida albicans (strain SC5314 / ATCC MYA-2876)), …. AID 540336, 2011. actives 0.16% (n = 330,000). inhibition, % at 34.9 µM;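 active = inhibition of at least 50% in every replicate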
LANA-H2A inh: blockers of LANA interaction with H2A/H2B – biochemical, FP readout, HTS, primary screen; Protein LANA1 (Human herpesvirus 8 type P (isolate GK18)), Q9QR71; cell-free LANA-H2A/H2B peptide, fluorescence polarization; inhibition, % (no concentration beside the values); actives 0.6% (n = 320,000); AID 2629, 2010; in the data active = inhibition mostly above about 10%, no sharp cut-off; inactive = mostly below about 6.7%
ALR inh: inhibitors of human ALR sulfhydryl oxidase, primary screen, biochemical, H2O2 detection, HRP-luminol luminescence, single point | purified ALR, DTT oxidation | actives 3.8% (n = 290,000) | FAD-linked sulfhydryl oxidase ALR (Homo sapiens), P55789 | inhibition, % (concentration not given with the values);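 active = mean replicate inhibition above about 79%, with every replicate also reaching it, limit read from the data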
Target sequence (P55789 whole entry, looked up): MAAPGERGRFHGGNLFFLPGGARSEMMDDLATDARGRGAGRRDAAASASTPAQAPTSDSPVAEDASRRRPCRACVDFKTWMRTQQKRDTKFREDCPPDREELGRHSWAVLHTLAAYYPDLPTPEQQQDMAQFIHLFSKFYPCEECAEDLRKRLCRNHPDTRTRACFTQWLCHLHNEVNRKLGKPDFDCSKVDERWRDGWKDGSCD
ABHD5-PLIN5 inh: ABHD5-PLIN5 interaction inhibitors, primary screen, cell lysate, split luciferase complementation, luminescence | Perilipin-5 (Homo sapiens) + 1-acylglycerol-3-phosphate O-acyltransferase ABHD5 (Homo … | Split G. princeps luciferase complementation, 4 h | inhibition, % at 4 µM | actives 0.78% (n = 360,000) | AID 602281, 2012;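 active = inhibition above the mean inhibition across every tested compound plus 3 SD, cut at about 22% in these data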;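 also: 0% = DMSO only wells and the 100% control is not disclosed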
* = called active by the depositor.

Screening Cn1c(/N=C(\N)c2ccccc2)nc2ccccc21 returned PRMT1 inh 1.3, rCAG binder 1.1 and ABHD5-PLIN5 inh -4.6.
`COCc1cn(-c2cccc(-c3noc4c3C(=O)N(CC(=O)N3CCOCC3)CC4)c2)nn1` gave PRMT1 inh -0.2 and rCAG binder 0.1.
CCC(=C(c1ccc(O)cc1)c1ccc(OCCN(C)C)cc1)c1ccccc1 was read as PRMT1 inh -1.9, rCAG binder 1.1 and ABHD5-PLIN5 inh 9.2.
COc1ccc(CNC(=O)COC(=O)c2ccc(S(=O)(=O)N3CCCCC3)cc2)cc1 was read as PRMT1 inh -0.9, rCAG binder 1.3, Rtt109 HAT inh 51.9*, LANA-H2A inh -3.2 and ABHD5-PLIN5 inh -2.8.
`CC1(C)S[C@@H]2[C@H](NC(=O)C(C(=O)O)c3ccccc3)C(=O)N2[C@H]1C(=O)O` (stereo not given in full) gave Rtt109 HAT inh -2.2, LANA-H2A inh 26.8* and ABHD5-PLIN5 inh -0.6.
CCN(CC)c1ccc2cc(C(C)=O)c(=O)oc2c1 was read as PRMT1 inh -23.8, rCAG binder -61.9, Rtt109 HAT inh -9.4, LANA-H2A inh -6.0, ALR inh -0.1 and ABHD5-PLIN5 inh 1.2.
For O=C(O)c1ccccc1-c1ccccc1C(=O)Nc1ccc(F)cc1 the results were PRMT1 inh -2.5, rCAG binder 3.5, Rtt109 HAT inh 5.1, LANA-H2A inh -2.4, ALR inh 1.8 and ABHD5-PLIN5 inh -4.9.
`CN(C)c1ccc(NS(=O)(=O)c2ccc(-c3csnn3)cc2)cc1` gave PRMT1 inh 15.2, rCAG binder 8.1, LANA-H2A inh -4.3, ALR inh 98.8* and ABHD5-PLIN5 inh -1.9.
Screening CC[C@H]1/C(=C/c2ccccc2)N2C(=O)C[C@H](c3ccccc3)N=C2N1C returned PRMT1 inh -4.7.
CNc1nc(NCC2CCCCC2)c2sccc2n1 was read as PRMT1 inh -4.4, rCAG binder 2.7 and ABHD5-PLIN5 inh 0.7.
Screening CS(=O)(=O)c1nc(-c2cccs2)cc(C(F)(F)F)n1 returned LANA-H2A inh 0.4 and ALR inh 98.5*.
For CCOC(=O)c1cc2ccccc2n1C1CCN(C)CC1 the results were PRMT1 inh 4.2, rCAG binder 1.3 and ABHD5-PLIN5 inh -3.7.
Screening N#Cc1c(NC(=S)NC(=O)c2ccccc2)sc2c1CCC2 returned PRMT1 inh 11.1, rCAG binder 17.8, Rtt109 HAT inh -3.7, LANA-H2A inh -3.9, ALR inh 5.4 and ABHD5-PLIN5 inh -5.0.
O=C(NCCc1ccccc1)OCc1cn(-c2ccc(F)cc2)nn1 was read as PRMT1 inh 4.0 and rCAG binder 0.6.
`Cc1ccc(CS/C(Nc2ccccc2C)=C(\C#N)C(=O)NCc2ccco2)c(C)c1` gave PRMT1 inh 0.9, rCAG binder 6.2, Rtt109 HAT inh 28.9, LANA-H2A inh -0.6, ALR inh 99.2* and ABHD5-PLIN5 inh -3.1.
For O=C(Nc1ccc(-c2csc(Nc3ccccc3)n2)cc1)c1ccccc1 the results were PRMT1 inh 0.8, rCAG binder 14.7, Rtt109 HAT inh 3.2, LANA-H2A inh 4.1, ALR inh 43.4 and ABHD5-PLIN5 inh 0.1.
`COc1ccccc1/C=C/C(=O)c1ccc(NC(C)=O)cc1` gave PRMT1 inh 1.9, rCAG binder -1.1, Rtt109 HAT inh -11.9, LANA-H2A inh 2.8, ALR inh 6.8 and ABHD5-PLIN5 inh 11.3.
`CC(=O)Nc1ccc(NC(=O)CSc2ncc(C(=O)Nc3ccc(F)cc3)c(=O)n2C)cc1` gave PRMT1 inh 3.6, rCAG binder 3.4, Rtt109 HAT inh 8.9, LANA-H2A inh 0.7, ALR inh 98.5* and ABHD5-PLIN5 inh -2.0.
CC(C)C[C@H](NC1(C(=O)NCCc2c[nH]c3ccccc23)CCOCC1)C(=O)NCCCc1ccccc1 was read as PRMT1 inh 2.8.
For O=C(COc1ccc2ccccc2c1)Nc1nccs1 the results were PRMT1 inh 1.5, rCAG binder 1.7, Rtt109 HAT inh 0.4, LANA-H2A inh -1.2, ALR inh -19.4 and ABHD5-PLIN5 inh 2.1.
For COc1ccccc1C(=O)NCCC(=O)N1CC=C(c2ccccc2)CC1 the results were PRMT1 inh -3.8, rCAG binder -4.1, Rtt109 HAT inh -0.8, LANA-H2A inh -2.1, ALR inh -27.3 and ABHD5-PLIN5 inh 23.8*.
`CC(C)c1ccc(CNc2ccc3c(c2)ncn3C)cc1` gave PRMT1 inh 4.5, rCAG binder -5.0, Rtt109 HAT inh 1.8, LANA-H2A inh -3.2, ALR inh 78.2* and ABHD5-PLIN5 inh 1.7.
Screening COc1ccc(N2CCN(c3ccc(NC(=O)/C=C\C(=O)O)cc3)CC2)cc1 returned PRMT1 inh 7.0, rCAG binder 6.6, Rtt109 HAT inh -8.4, LANA-H2A inh -1.0, ALR inh 83.2* and ABHD5-PLIN5 inh -2.3.
CN(C)c1ccc(CN(C(=O)c2cc3ccccc3oc2=O)C2CCS(=O)(=O)C2)cc1 (stereo not given) was read as PRMT1 inh 1.5, rCAG binder -1.5, Rtt109 HAT inh 3.2, LANA-H2A inh -3.5, ALR inh 89.0* and ABHD5-PLIN5 inh 1.0.
Cc1ccc(Nc2c(-c3ccccc3O)nc3ncccn23)cc1 was read as PRMT1 inh -2.5, rCAG binder 4.9, LANA-H2A inh 3.2, ALR inh 98.3* and ABHD5-PLIN5 inh -3.0.
CCn1c2ccccc2c2cc(NC(=O)C(=O)N3CCOCC3)ccc21 was read as PRMT1 inh 1.3, rCAG binder 0.6, Rtt109 HAT inh 8.5, LANA-H2A inh 0.8, ALR inh 91.2* and ABHD5-PLIN5 inh 2.8.
Screening CCCCN1C2=NC(c3ccccc3)CN2c2ccccc21 (stereo not given) returned PRMT1 inh -5.4, rCAG binder 8.1, Rtt109 HAT inh 7.9, LANA-H2A inh -0.8, ALR inh 93.4* and ABHD5-PLIN5 inh 1.9.
For CCC1CCc2c(sc(N)c2C(N)=O)C1 (stereo not given) the results were PRMT1 inh 16.1, rCAG binder 8.4, Rtt109 HAT inh 1.0, LANA-H2A inh 0.5 and ABHD5-PLIN5 inh -17.0.
For Cc1ccccc1NC(=O)CSc1nnc(C)c2ccccc12 the results were PRMT1 inh 0.7, rCAG binder 3.2, Rtt109 HAT inh 5.0, LANA-H2A inh 3.8, ALR inh 96.3* and ABHD5-PLIN5 inh 1.6.

Screens (PubChem)
